Shown are actives, neighbours in structure and some others; about 5.9% of the full set was active somewhere.
KB-3-1 tox: kills parental KB-3-1 adenocarcinoma cells | KB-3-1 viability, CellTiter-Glo ATP luminescence, 72 h | Potency, µM (highest dose often 46.1 µM), usual class: cytotoxic | 400,000 compounds, 1.4% hits; note: % is set by controls: 0 for no effect and ±100 for the full control effect; nearly all actives have a fitted effect of over 60% in size
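Parental KB-3-1 viability, qHTS format: 72 h compound exposure, 37 °C; CellTiter-Glo; media-only wells and DMSO plates as controls; concentration-effect fits on corrected data.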
HepG2 viability: HepG2 cytotoxicity, counter-screen for TGF-b inhibitors; HepG2 CAGA-GFP viability, ATP luminescence, 18 h; Potency, µM (doses to about 46.1 µM), without a hit: at the top dose activity change, negative = cytotoxicity, usual class: cytotoxic; 410,000 compounds, 0.76% hits
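CellTiter-Glo luminescence gave cytotoxicity after 18 hours at 37 degrees C. The cells were HepG2 CAGA-GFP in 1% FBS DMEM, stimulated with 500 pg/mL TGF-beta after compound addition. %Activity was normalised to no-cell wells (complete cell-killing) and DMSO (no toxicity), and curves were fitted and classified.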
ATXN2 expr inh: reduces ATXN2 reporter expression in HEK-293 cells | Potency, µM (titrated, usually from 57 µM), for inactives: at the top dose activity change, negative = inhibition, most hits filed as inhibitors | AID 1745845 | 360,000 compounds, 0.72% hits | HEK-293 ATXN2-luciferase reporter, luminescence, 24 h; note: % is set by controls: 0 for no effect and ±100 for the full control effect; nearly all actives have a fitted effect of over 55% in size
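qHTS (up to 57 uM final) was run with 24 h compound exposure of reporter cells at 37 °C. Each well was multiplexed: SteadyGlo luminescence measured ATXN2-luciferase expression after a fluorogenic Gly-Phe-AFC viability readout (25 uM final).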
TGFb SMAD3 inh: inhibitors of TGF-b signaling | HepG2 CAGA-GFP TGF-b/SMAD3 reporter, GFP fluorescence, 18 h; TGF-beta stimulated, 500 pg/mL final | Potency, µM (doses to about 46.1 µM), for inactives: at the highest dose activity, negative = inhibition, usual class: inhibitors | 410,000 compounds, 1.2% hits | AID 588855; note: % is set by controls: 0 for no effect and ±100 for the full control effect; nearly all actives have a fitted effect of over 65% in size
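Cell-based qHTS in HEPG2 carrying a CAGA-GFP Smad reporter; compounds added before 500 pg/mL final TGF-beta, 18 h incubation at 37 degrees C, GFP fluorescence quantified per cell by imaging cytometry.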
ATXN viability: cell viability loss in ATXN counter-screen; S2 cells (HEK-293 line with an ATXN2-luciferase reporter) viability, CellTiter-Fluor protease fluorescence, 24 h; Potency, µM (top dose mostly 56.7 µM), usual class: cytotoxic; 400,000 compounds, 0.49% hits; note: nearly all actives have a fitted effect of over 40% in size
KB-V1 cytotox: kills drug-selected multidrug resistant KB-V1 cells; Potency, µM (top dose mostly 46.1 µM), hits mostly cytotoxic; KB-V1 MDR cells viability, CellTiter-Glo, 72 h; 400,000 compounds, 3.4% hits; note: % is set by controls: 0 for no effect and ±100 for the full control effect; nearly all actives have a fitted effect of over 60% in size
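qHTS viability screen in drug-selected KB-V1 MDR cells: 72 h compound treatment at 37 degrees C, ATP luminescence end point.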
* marks the source's active call; other numbers are inactive results; i = inactive; ? = inconclusive; · = not tested or not shown; ! = a repeat was not active; [ ] = remark or other dose. Calls come from the whole dose curve; as a rule, active = well fitted curve in the direction sought with a large enough effect; inconclusive = small, poorly fitted or top-dose-only effect, or another doubt; inactive = no such curve, though single readings can be large; an effect the other way counts as inactive or inconclusive. Potency is the fitted concentration of half-maximal effect.

SMILES | KB-3-1 tox | HepG2 viability | ATXN2 expr inh | TGFb SMAD3 inh | ATXN viability | KB-V1 cytotox
CC(=O)OC1CC(OC2C(O)CC(OC3C(O)CC(OC4CCC5(C)C(CCC6C5CCC5(C)C(C7=CC(=O)OC7)CCC65O)C4)OC3C)OC2C)OC(C)C1OC1OC(CO)C(O)C(O)C1O (stereo unspecified) | ? | -41% | 0.0075µM* | ? | ? | 0.41µM*
Nc1c(Br)cc2c3c(cccc13)-c1ccccc1-2 | ? | 16µM* | 2% | 63% | i | i
CC(C)[C@H]1C(=O)O[C@H](C(C)C)C(=O)N(C)[C@@H](C(C)C)C(=O)O[C@H](C(C)C)C(=O)N(C)[C@@H](C(C)C)C(=O)O[C@H](C(C)C)C(=O)N1C | 5.8µM* | -38% | 7.9µM* | 5.6µM* | 10µM* | ?
CCN(CC)C(=O)c1ccc(NC(=O)CCn2nc(-c3ccc(C)cc3)c3ccccc3c2=O)cc1 | · | -22% | · | 0% | · | ·
COc1cccc(NC(=O)Cn2cc(C(=O)c3ccccc3)c3ccccc32)c1 | · | -18% | · | 10µM* | · | ·
O=C1NCc2c1c1c3ccccc3[nH]c1c1[nH]c3ccccc3c21 | ? | 13µM* | · | ? | · | i
C=CCc1ccccc1OCCn1c(C2CC(=O)N(Cc3ccc(F)cc3)C2)nc2ccccc21 (stereo unspecified) | ? | -108% | ? | 16µM* | · | ?
C=CCn1c(O)c(C(C)=Nc2ccc(N(C)C)cc2)c(=O)[nH]c1=O | ? | -22% | 16% | -5% | i | i
Cc1ccc(S(=O)(=O)N(C)C[C@H]2Oc3c(NC(=O)Nc4cccc5ccccc45)cccc3C(=O)N([C@@H](C)CO)C[C@@H]2C)cc1 | ? | -4% | ? | ? | ? | i
COc1ccc2[nH]cc(CCN=C(NC(=O)c3ccccc3OC)Nc3nc(C)cc(C)n3)c2c1 | i | -23% | -35% | ? | i | ?
CCc1ccc([C@H]2[C@@H]3C(=O)C[C@@H]4C(=O)N(Cc5ccccc5)C(=O)[C@@H]4[C@@H]3CN2S(=O)(=O)c2ccc(C)cc2)cc1 | i | 2% | 7% | ? | i | i
CCCCn1nnnc1C(CCSC)N1CCC(n2c(=O)[nH]c3ccccc32)CC1 (stereo unspecified) | i | -26% | -31% | -34% | ? | ?
CCCCCc1cc(O)c2c3c(c(=O)oc2c1)CN(C)CC3 | i | 10µM* | -12% | ? | i | i
O=C(Nc1cccc(Br)c1)Oc1cccc2cccnc12 | ? | 2.8µM* | 6.3µM* | ? | ? | ?
O=c1[nH]c2ccccc2n1C1CCN(C(CCc2ccccc2)c2nnnn2-c2ccc3c(c2)OCCO3)CC1 (stereo unspecified) | ? | -18% | 7.9µM* | ? | · | 23µM*
O=C(Nc1ccc(Br)cc1)c1cccc(S(=O)(=O)N2CCc3ccccc32)c1 | ? | -21% | ? | ? | i | i
COc1ccc(CN2CCN(C(=O)Cn3c(=O)oc4cc(Cl)ccc43)CC2)c(OC)c1OC | i | -22% | · | ? | ? | i
CN(C)C(=O)Oc1cccc(-c2cn3cc(Cl)ccc3n2)c1 | i | 3% | 61% | -23% | ? | 13µM*
COc1ccccc1N1CCN(Cc2c(F)cccc2F)CC1 | i | -16% | -3% | 6% | i | 15µM*
CC(=O)OC(C)(C)/C=C/C(=O)[C@](C)(O)[C@H]1[C@H](O)C[C@@]2(C)[C@@H]3CC=C4[C@H](C[C@H](O)C(=O)C4(C)C)[C@]3(C)C(=O)C[C@]12C | 0.15µM* | -82% | 14µM* | 2.8µM* | · | 8.2µM*
CC(C)n1c(O)c(C2c3cc(Cl)ccc3Oc3[nH]c(=O)n(C(C)C)c(=O)c32)c(=O)[nH]c1=O (stereo unspecified) | 8.2µM* | 14µM* | 4µM* | 6.3µM* | 11µM* | 7.3µM*
Cc1ccc(Cl)cc1NC(=O)Cn1c(=O)oc2cc(S(=O)(=O)N3CCCC3)ccc21 | · | -38% | · | · | · | ·
C1CN2CCC1CC2 | · | · | 8% | · | i | ·
CN(C)C(=O)Oc1ccc(-c2cn3cc(C(F)(F)F)ccc3n2)cc1 | i | -1% | 58% | -20% | i | i
O=C(c1ccccc1Cl)N1CCC(c2nc3ccccc3s2)CC1 | i | -19% | 0% | ? | ? | 13µM*
SMILES | KB-3-1 tox | HepG2 viability | ATXN2 expr inh | TGFb SMAD3 inh | ATXN viability | KB-V1 cytotox
COc1cc([C@@H]2c3cc4c(cc3[C@@H](OC)[C@H]3COC(=O)[C@H]23)OCO4)cc(OC)c1O | ? | -7% | -23% | ? | ? | ?
Cc1cccc(NP(=O)(Oc2ccccc2F)Oc2ccccc2F)c1 | ? | -60% | -16% | 13µM* | i | 18µM*
Cc1ccc(S(=O)(=O)N2CCC(=O)N(CCOC(=O)Nc3cccc(Cl)c3)CC2)cc1 | i | -14% | 10% | ? | i | i
COc1cccc(N2CCN(C(=O)C3CCCN(S(=O)(=O)c4ccc5c(c4)oc(=O)n5C)C3)CC2)c1 (stereo unspecified) | 12µM*! | 2% | -14% | -12% | i | i
O=C(NCc1ccc2c(c1)CCN2C(=O)c1ccccc1)Nc1cccc(C(F)(F)F)c1 | · | -10% | · | 2.8µM* | · | ·
CCOC(=O)[C@]12Cc3ccccc3[C@H]1N(C)C(=O)c1cc(OC)ccc12 | 9.2µM* | · | ? | · | · | 7.3µM*
CCOC(=O)[C@]12Cc3ccccc3[C@H]1N(Cc1ccccc1)C(=O)c1ccccc12 | i | -30% | ? | -26% | ? | ?
Cc1nn(-c2ccccc2)c2c1P(=O)(O)/C(=C1\N(C)c3ccccc3C1(C)C)C=N2 | i | -38% | 0% | 1% | i | i
Cc1cccc(NC(=O)Cn2cc(C(=O)c3ccccc3)c3ccccc32)c1 | · | -18% | · | 10µM* | · | ·
Cc1ccc(S(=O)(=O)N2CCCCC2)cc1NC(=O)CN1CC=C(c2ccccc2)CC1 | ? | -4% | -11% | -1% | i | 6.5µM*
C[C@@H]1O[C@@H](O[C@@H]2C=C3CC[C@@H]4C(CC[C@]5(C)[C@@H](c6ccc(=O)oc6)CC[C@]45O)[C@@]3(C)CC2)[C@H](O)[C@H](O)[C@H]1O (stereo partly specified) | ? | -53% | -75% | 0.28µM* | ? | 0.026µM*
Cc1ccc2c(c1)C(Cc1nc3ccccc3c(=O)n1-c1ccc(Br)cc1)C(=O)N2 (stereo unspecified) | i | -17% | 0% | ? | 25µM* | i
CCN(CC)C(=O)c1ccc(NC(=O)COc2ccc(-c3nn(C)c(=O)c4ccccc34)cc2)cc1 | ? | -13% | ? | 10µM* | i | ?
N=c1c2c(-c3ccccc3)c(-c3ccccc3)n(Cc3ccccc3)c2ncn1C1CCC(O)CC1 (stereo unspecified) | · | · | 24µM* | · | · | ·
CC(C)CC1C(=O)N2CCC[C@H]2[C@]2(O)O[C@](NC(=O)[C@@H]3C=C4c5cccc6[nH]c(Br)c(c56)C[C@H]4N(C)C3)(C(C)C)C(=O)N12 (stereo partly specified) | ? | -25% | · | ? | · | i
CCOC(=O)[C@]12Cc3cc(C)ccc3[C@H]1N(C1CCCCC1)C(=O)c1cc(OC)ccc12 | 3.3µM* | · | 5µM* | · | 4.5µM* | 4.1µM*
CCCCn1c(O)c(C(CC)=Nc2ccc(OC)cc2OC)c(=O)[nH]c1=O | ? | -5% | ? | -11% | ? | 21µM*
O=C(NC1CC1)c1cn(Cc2ccccc2)nc1-c1ccccc1 | i | 16% | 9% | -1% | i | i
CC(=NCc1ccc2c(c1)OCO2)c1c(O)n(C)c(=O)n(C)c1=O | 8.2µM* | -24% | -14% | -4% | i | 21µM*
